From PubChem BioAssay come the findings set out here.

Calls of active or inactive are those of the source.

Experiment [1] is described as follows: small molecules captured by biotinylated probe aFSTL3 – biochemical, small-molecule microarray, fluorescence 635/667, stem cell growth factor project, primary screen (AID 1064).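 Also: measures binding of the biotinylated anti-FSTL3 antibody to printed compounds.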 To be noted: higher = more signal.
Experiment [2] can be described thus: binders from COS7 lysate, DM2A8 probe, primary screen, torsin A project, cell lysate, small-molecule microarray, fluorescence 635/667 (AID 1065). As to conditions: higher = more signal, COS7 lysate expressing mutant human TOR1A.
Experiment [3] is described as follows: small molecules captured by biotinylated probe aFGF2 – biochemical, small-molecule microarray, fluorescence 635/667, stem cell growth factor project, primary screen (AID 1067).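 Also: measures binding of biotinylated aFGF2 protein to printed compounds on slides; z-score merges feature fluorescence and signal-to-noise across triplicate slides.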 As to conditions: higher = more signal.
Experiment [4] can be described thus: small molecules captured by biotinylated probe aFGF10 – biochemical, small-molecule microarray, fluorescence 635/667, stem cell growth factor project, primary screen (AID 1071).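 Also: score merges 667 nm spot intensity and signal to noise from triplicate slides.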 As to conditions: higher = more signal.
For experiment [5], the target named is Neurogenic locus notch homolog protein 2 (Homo sapiens) (UniProt Q04721). Put plainly: small molecules binding Notch2 protein – biochemical, small-molecule microarray, 635 nm fluorescence, stem cell growth factors, primary screen (AID 1073). As to conditions: higher = more signal.
Chain of Neurogenic locus notch homolog protein 2 (Homo sapiens) (Q04721 whole entry, looked up, canonical isoform): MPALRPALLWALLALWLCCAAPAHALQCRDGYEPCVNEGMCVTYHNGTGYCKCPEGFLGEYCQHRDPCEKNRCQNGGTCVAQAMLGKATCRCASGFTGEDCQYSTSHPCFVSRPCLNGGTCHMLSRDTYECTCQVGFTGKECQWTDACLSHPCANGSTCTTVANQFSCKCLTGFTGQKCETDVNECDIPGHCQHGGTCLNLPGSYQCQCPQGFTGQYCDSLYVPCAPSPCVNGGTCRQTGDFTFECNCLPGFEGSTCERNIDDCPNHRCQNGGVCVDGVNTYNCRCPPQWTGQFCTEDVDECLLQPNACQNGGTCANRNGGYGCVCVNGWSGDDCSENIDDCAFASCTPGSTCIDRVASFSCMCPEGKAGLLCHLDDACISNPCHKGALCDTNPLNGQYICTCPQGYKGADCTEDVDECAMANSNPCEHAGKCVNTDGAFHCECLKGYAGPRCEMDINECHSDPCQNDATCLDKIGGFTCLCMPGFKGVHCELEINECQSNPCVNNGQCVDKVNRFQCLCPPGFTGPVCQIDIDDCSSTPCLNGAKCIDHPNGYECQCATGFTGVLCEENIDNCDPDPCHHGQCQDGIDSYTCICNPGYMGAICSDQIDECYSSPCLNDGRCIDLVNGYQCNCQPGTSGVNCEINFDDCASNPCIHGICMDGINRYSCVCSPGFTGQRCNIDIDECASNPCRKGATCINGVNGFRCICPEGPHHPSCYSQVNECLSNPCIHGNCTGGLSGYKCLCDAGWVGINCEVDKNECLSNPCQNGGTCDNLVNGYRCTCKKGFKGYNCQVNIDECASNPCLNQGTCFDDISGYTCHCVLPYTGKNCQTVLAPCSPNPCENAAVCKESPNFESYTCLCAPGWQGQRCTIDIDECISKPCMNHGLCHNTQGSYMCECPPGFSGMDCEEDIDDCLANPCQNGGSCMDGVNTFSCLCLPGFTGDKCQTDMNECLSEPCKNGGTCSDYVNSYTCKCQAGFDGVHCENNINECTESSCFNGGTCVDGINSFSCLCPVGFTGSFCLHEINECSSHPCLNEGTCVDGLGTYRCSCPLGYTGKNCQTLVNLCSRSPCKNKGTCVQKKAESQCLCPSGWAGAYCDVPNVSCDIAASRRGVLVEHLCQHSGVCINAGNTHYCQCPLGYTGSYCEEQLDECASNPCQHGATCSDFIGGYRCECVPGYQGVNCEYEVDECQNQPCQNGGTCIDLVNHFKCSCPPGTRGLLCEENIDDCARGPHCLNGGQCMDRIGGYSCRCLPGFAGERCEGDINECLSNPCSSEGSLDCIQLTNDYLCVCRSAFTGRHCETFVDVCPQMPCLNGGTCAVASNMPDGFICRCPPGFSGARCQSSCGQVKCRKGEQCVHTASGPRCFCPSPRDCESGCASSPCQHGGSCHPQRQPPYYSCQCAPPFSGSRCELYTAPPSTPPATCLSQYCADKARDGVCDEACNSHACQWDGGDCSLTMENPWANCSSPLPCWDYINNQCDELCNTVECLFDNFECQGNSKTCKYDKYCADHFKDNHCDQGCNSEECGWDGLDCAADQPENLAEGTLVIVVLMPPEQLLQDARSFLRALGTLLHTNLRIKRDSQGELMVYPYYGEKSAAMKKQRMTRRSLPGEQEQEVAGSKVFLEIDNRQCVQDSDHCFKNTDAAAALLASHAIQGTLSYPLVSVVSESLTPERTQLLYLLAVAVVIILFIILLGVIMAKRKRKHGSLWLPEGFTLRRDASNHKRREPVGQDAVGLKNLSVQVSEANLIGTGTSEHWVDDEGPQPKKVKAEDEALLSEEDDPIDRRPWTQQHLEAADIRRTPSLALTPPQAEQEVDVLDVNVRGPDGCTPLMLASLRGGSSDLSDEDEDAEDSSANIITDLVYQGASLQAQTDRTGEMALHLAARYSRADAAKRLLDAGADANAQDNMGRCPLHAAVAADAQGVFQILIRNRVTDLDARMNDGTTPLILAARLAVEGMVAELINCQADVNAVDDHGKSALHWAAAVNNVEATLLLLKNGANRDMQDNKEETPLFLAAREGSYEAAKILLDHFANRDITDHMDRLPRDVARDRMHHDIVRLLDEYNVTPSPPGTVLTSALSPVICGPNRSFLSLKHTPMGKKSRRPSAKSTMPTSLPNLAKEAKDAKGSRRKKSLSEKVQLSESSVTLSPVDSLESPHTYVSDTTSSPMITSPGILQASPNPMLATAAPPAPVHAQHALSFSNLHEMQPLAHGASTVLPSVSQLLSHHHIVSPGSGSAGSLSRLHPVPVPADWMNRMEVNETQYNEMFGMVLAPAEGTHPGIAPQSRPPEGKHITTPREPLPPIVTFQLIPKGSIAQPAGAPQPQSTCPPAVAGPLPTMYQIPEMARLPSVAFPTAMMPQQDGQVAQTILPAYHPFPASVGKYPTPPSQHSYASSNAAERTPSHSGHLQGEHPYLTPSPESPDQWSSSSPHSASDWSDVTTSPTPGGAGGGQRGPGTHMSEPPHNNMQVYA
Experiment [6] concerns the target Pro-neuregulin-1, membrane-bound isoform (Homo sapiens) (UniProt Q02297). Kind of experiment: small molecules binding neuregulin-1 protein – biochemical, small-molecule microarray, fluorescence 635/667, psychiatric disease protein project, primary screen (AID 1075).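 Also: score combines 667 nm spot fluorescence with signal to noise.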 As to conditions: NRG1 binding, 635 nm fluorescence, higher = more signal.
The test system of experiment [7] is Neuregulin-1 EGF-like domain. Put plainly: small molecules binding NRG1 EGF domain – biochemical, small-molecule microarray, 635 nm fluorescence, primary screen (AID 1081).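 Also: binding of the protein to compounds printed on small-molecule microarray slides.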 To be noted: higher = more signal.
Experiment [8] is described as follows: FRG1 expression reporter modulators in myotubes – cell-based, C2C12 myotubes, firefly/Renilla luciferase, luminescence, FRG1 inhibition for FSHD, primary screen (AID 1084). To be noted: FRG1 promoter luciferase, higher = more signal, called active from +8 up or from −8 down.
Experiment [9] in a line: small molecules captured by biotinylated probe aFST – biochemical, small-molecule microarray, fluorescence 635/667, stem cell growth factor project, primary screen (AID 1086).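 Also: score merges 667 nm fluorescence with signal-to-noise of each printed compound spot.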 As to conditions: higher = more signal.
Experiment [10] can be described thus: binders of probe aHhip on microarray, primary screen, stem cell growth factor project, biochemical, small-molecule microarray, fluorescence 635/667 (AID 1087).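 Also: score merges spot fluorescence at 667nm with spot signal to noise ratio.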 To be noted: higher = more signal.

Chain of Pro-neuregulin-1, membrane-bound isoform (Homo sapiens) (Q02297 whole entry, looked up, the tested form may be a part, canonical isoform): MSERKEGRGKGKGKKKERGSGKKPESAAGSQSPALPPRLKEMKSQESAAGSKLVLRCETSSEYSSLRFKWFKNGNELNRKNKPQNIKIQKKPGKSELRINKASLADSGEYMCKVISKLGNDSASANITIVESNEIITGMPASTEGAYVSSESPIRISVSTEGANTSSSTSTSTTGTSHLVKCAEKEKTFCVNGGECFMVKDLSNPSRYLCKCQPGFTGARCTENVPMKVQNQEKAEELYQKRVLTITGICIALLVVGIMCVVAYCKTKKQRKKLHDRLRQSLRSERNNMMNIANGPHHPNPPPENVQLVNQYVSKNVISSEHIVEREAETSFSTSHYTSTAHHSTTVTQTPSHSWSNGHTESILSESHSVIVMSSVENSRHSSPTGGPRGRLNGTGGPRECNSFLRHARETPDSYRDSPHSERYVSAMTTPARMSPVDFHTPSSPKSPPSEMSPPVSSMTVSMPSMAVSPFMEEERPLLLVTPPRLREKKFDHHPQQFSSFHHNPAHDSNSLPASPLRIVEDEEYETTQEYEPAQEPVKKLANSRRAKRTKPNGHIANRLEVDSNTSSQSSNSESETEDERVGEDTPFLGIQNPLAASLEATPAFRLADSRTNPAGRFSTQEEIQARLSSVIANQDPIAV

As for `CC(C)=CCCC(C)=CCON=C1C[C@@H](O)[C@@H](O)[C@@H]2[C@@H]3C(=O)N(Cc4ccccc4)C(=O)[C@@H]3CC[C@H]12`, the composite z-score in [1] is -0.402; in experiment [2], -0.0325; in [3], -0.0263; in [4] it was 0.734; in experiment [5] it was 0.686; in [6], 0.774. For the same molecule, the composite z-score was 1.06 in experiment [7], 0.342 in experiment [9] and -0.305 in experiment [10]. Further, in experiment [8], the z-score is 0.134 (inactive).
As for `COc1ccc(O[C@H]2C=C[C@@H](c3ccccc3)O[C@@H]2COC(=O)CCC(C)=NOC[C@@H](O)[C@H]2O[C@@H]3OC(C)(C)O[C@@H]3[C@H]2O)cc1`, the composite z-score was -0.522 in [1]; 0.62 in experiment [2]; -0.102 in experiment [3]; 0.497 in experiment [4]; 0.624 in experiment [5]; 0.0094 in experiment [6]. Besides, the figures for the composite z-score in experiment [7], in [9] and in experiment [10] were 0.724, 0.659 and -0.0994, respectively. In addition, in [8], the z-score was 0.452 (inactive).
Turning to `O=C1OCCC=C1C(O)CCc1ccccc1` (stereo not given), the composite z-score in experiment [1] was -0.209; in [2] it was 0.652; in experiment [3], -0.0885; in experiment [4], 0.37; in experiment [5], 0.327; in [6], -0.192. Also, the results for the composite z-score in [7], in experiment [9] and in experiment [10] were 0.375, 0.285 and -0.0645, respectively. The z-score in experiment [8] is 0.667 (inactive).
Regarding `CO[C@@H]1COC(=O)CC=C[C@@H](C)[C@H](OC)COC(=O)[C@@H](C)COC(=O)CC=C[C@H]1C`, the composite z-score in experiment [1] is -0.404; in [2] it was 0.812; in experiment [3], 0.553; in [4], -0.552; in experiment [5] it was -1.27; in [6], -0.245. In addition, the composite z-score in [7] was -0.844; in experiment [9] it was -0.387; in experiment [10], 0.312. Further, the z-score in [8] was -0.182 (inactive).
For `C[C@@H]1NC(=O)[C@@H](C)COC(=O)[C@H](C)NC(=O)[C@@H](C)COC1=O`, the composite z-score is -0.537 in experiment [1]; 0.472 in experiment [2]; -0.121 in experiment [3]; 0.489 in [4]; 0.51 in experiment [5]; -0.292 in [6]. Also, the composite z-score in experiment [7] stood at 1.14; in experiment [9] it was 0.253; in experiment [10] it was 0.0623. The z-score in [8] was -3.49 (inactive).
As to `O=C1C[C@@H](O)[C@@H](O)[C@@H]2[C@@H]3C(=O)N(C[C@@H]4CCCO4)C(=O)[C@@H]3CC[C@H]12`, the composite z-score was -0.469 in [1]; 0.207 in experiment [2]; -0.0901 in experiment [3]; 0.377 in experiment [4]; 0.733 in experiment [5]; 0.17 in experiment [6]. The composite z-score in experiment [7] is 0.723; in experiment [9], 0.158; in experiment [10], -0.487. For the same molecule, the z-score in [8] is -0.0616 (inactive).
`CC(CCN1CCc2nc(-c3ccccc3)c(-c3ccccc3)cc2C1)=NOC[C@@H](O)[C@H]1O[C@@H]2OC(C)(C)O[C@@H]2[C@H]1O`: the composite z-score in experiment [1] is -0.621; in experiment [2], 0.59; in experiment [3], -0.085; in experiment [4] it was 0.455; in experiment [5] it was 0.331; in experiment [6] it was 0.609. The composite z-score came out at 0.676 in [7], 0.319 in experiment [9] and 0.0139 in [10]. In addition, the z-score in [8] is 1.54 (inactive).
Regarding `CO[C@@H]1COC(=O)[C@H](CCSC)NC(=O)CC=C[C@@H](C)COC(=O)[C@H](C)NC(=O)CC=C[C@H]1C`, the composite z-score is -0.605 in [1]; 1.03 in experiment [2]; -0.129 in experiment [3]; 0.347 in experiment [4]; 0.115 in [5]; -0.343 in [6]. Besides, the composite z-score in [7] turned out to be 0.871; in experiment [9] it was 0.457; in [10] it was 0.408. Also, the z-score in experiment [8] was -0.0159 (inactive).
In the case of `CCOC(=O)NN=C1C[C@@H](O)[C@@H](O)[C@@H]2[C@@H]3C(=O)N(c4cccc(Oc5ccccc5)c4)C(=O)[C@@H]3CC[C@H]12`, the composite z-score in experiment [1] was -0.441; in experiment [2], 0.192; in experiment [3], -0.187; in experiment [4], 0.221; in [5] it was 0.615; in experiment [6], 0.855. Besides, the composite z-score in [7] is 0.234; in [9], 0.0755; in [10], -0.0645. The z-score in experiment [8] is -0.0124 (inactive).
In the case of `CCOC(=O)[C@H](CC(C)C)NC(=O)CCC1CC(OC(=O)NCCc2ccc(F)cc2)CC2(CCCC(COC(=O)NCCOc3ccccc3)O2)O1` (stereo not given in full), the composite z-score in experiment [1] was -0.715; in experiment [2], -0.409; in experiment [3], -0.0909; in experiment [4], 0.704; in experiment [5] it was 1.25; in [6], 0.996. In addition, the composite z-score is 1.24 in experiment [7], 0.283 in [9] and -0.374 in experiment [10]. The z-score in experiment [8] was 1.99 (inactive).
In the case of `O=C1C[C@@H](O)[C@@H](O)[C@@H]2[C@@H]3C(=O)N(Cc4ccccc4)C(=O)[C@@H]3CC[C@@H]12`, the composite z-score in [1] is -0.281; in experiment [2], 0.311; in experiment [3], -0.0573; in experiment [4], 0.286; in experiment [5], 0.474; in experiment [6], 0.205. Further, the composite z-score in experiment [7] is 0.771; in [9] it was -0.0427; in [10], -0.204. Further, the z-score in experiment [8] was 0.554 (inactive).
Take `CO[C@H]1COC(=O)CCC[C@@H](C)[C@H](OC)COC(=O)[C@@H](C)NC(=O)CC=C[C@@H]1C`: the composite z-score is -0.467 in [1]; 2.11 in experiment [2]; -0.235 in [3]; -0.0534 in experiment [4]; -0.314 in [5]; -0.523 in [6]. The composite z-score was -0.723 in [7], 0.0835 in experiment [9] and -0.0994 in [10]. The z-score in [8] is 0.947 (inactive).
For the molecule `CC(CCN1CCCCc2nc(C)c(C)cc21)=NOC[C@@H](C)[C@H](OCc1ccccc1)C(C)C`, the composite z-score in experiment [1] was -0.443; in experiment [2] it was -0.548; in experiment [3], -0.29; in experiment [4], -0.776; in [5], -1.38; in experiment [6], -0.559. The composite z-score in [7] is -0.545; in experiment [9] it was -2.12; in [10], -0.0423. In addition, in experiment [8], the z-score was -0.688 (inactive).
Take `CCOC(=O)NN=C1C[C@@H](O)[C@@H](O)[C@@H]2[C@@H]3C(=O)N(Cc4ccccc4)C(=O)[C@@H]3CC[C@H]12`: the composite z-score is -0.276 in experiment [1]; 0.695 in experiment [2]; -0.124 in experiment [3]; 0.164 in experiment [4]; 0.287 in experiment [5]; -0.0283 in experiment [6]. Moreover, the composite z-score in [7] was -0.699; in experiment [9], 0.0387; in [10], -0.223. Further, the z-score in [8] was 1.08 (inactive).
